About 8,800 targets were measured; listed, in parts, are those with a hit and a random draw of the rest. About 0.5% of all pairs of compound and target were hits. A number with no mark means an inactive call.
Tests used:
Assay in all cases: log2 fold change, soluble protein after heating vs DMSO (PISA); higher = thermal stabilisation; K562 lysate, 10 uM; active = over 0.2 and 3.5 SD of the protein, either way, in both replicates (recomputed)
[1] = compound: CCCS(=O)(=O)Nc1ccc(F)c(C(=O)c2c[nH]c3ncc(-c4ccc(Cl)cc4)cc23)c1F [vemurafenib]
Outline: (§1)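 K562 pellets were dounce-homogenised in PBS pH 7.4 containing 1 mM MgCl2, and the crude extract, at 1 mg/mL protein, was exposed to 10 μM compound for 30 min. Aliquots were heated for 3 min across 48°C-58°C, pooled, brought to 0.5% NP-40 at 4°C and spun at 21,000xg for 90 min, with the supernatant taken as soluble protein. TMTpro 16plex LC-MS/MS with equalised channel sums quantified that protein. Values are log-two fold changes in thermal stability relative to solvent controls, taken from duplicates.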

[2] = compound: CCCS(=O)(=O)Nc1ccc(F)c(C(=O)c2c[nH]c3ncc(Cl)cc23)c1F
Outline: as §1

[3] = compound: CCN(CCCOc1ccc2c(Nc3cc(CC(=O)Nc4cccc(F)c4)[nH]n3)ncnc2c1)CCOP(=O)(O)O [barasertib]
Outline: as §1

[4] = compound: CC[C@@H]1C(=O)N(C)c2cnc(Nc3ccc(C(=O)NC4CCN(C)CC4)cc3OC)nc2N1C1CCCC1
Outline: as §1

[5] = compound: CC[C@@H]1C(=O)N(C)c2cnc(Nc3ccc(C(=O)N[C@H]4CC[C@H](N5CCN(CC6CC6)CC5)CC4)cc3OC)nc2N1C(C)C [volasertib]
Outline: as §1

[6] = compound: CCn1c(C(=O)N(C2CC2)C2CC2)cc2c3c(ncn3C)c(Nc3cc(C)n(C)n3)nc21
Outline: as §1

[7] = compound: CCn1cc(-c2ccnc3[nH]c(-c4cccc(CN(C)C)c4)cc23)c(-c2ccc(NC(=O)N(C)C)cc2)n1
Outline: as §1

[8] = compound: CN1CCC(CNc2ccc3ncc(-c4cccc(OC(F)(F)F)c4)n3n2)CC1
Outline: as §1

[9] = compound: CN1CCN(CCOc2cc(OC3CCOCC3)c3c(Nc4c(Cl)ccc5c4OCO5)ncnc3c2)CC1 [saracatinib]
Outline: as §1

[10] = compound: CN1CCN(c2nc(C3=C(c4c[nH]c5ccccc45)C(=O)NC3=O)c3ccccc3n2)CC1 [sotrastaurin]
Outline: as §1

[11] = compound: CN1CC[C@H](c2c(O)cc(O)c3c(=O)cc(-c4ccccc4Cl)oc23)[C@H](O)C1 [alvocidib]
Outline: as §1

[12] = compound: CN1CCc2c(c3ccccc3n2Cc2ccc(C(=O)NO)cc2)C1 [Tubastatin A]
Outline: as §1

[13] = compound: CNC(=O)C1=CC=CC=C1NC2=NC(=NC=C2Cl)NC3=C(C=C(C=C3)N4CCOCC4)OC
Outline: as §1

[14] = compound: CNC(=O)c1ccc(Nc2ncc(C(F)(F)F)c(NCc3nccnc3N(C)S(C)(=O)=O)n2)cc1 [defactinib]
Outline: as §1

[15] = compound: CNc1nc(-c2ccc3c(N)n[nH]c3c2)cc(N2C[C@@H](C(=O)NC3CCCCC3)CC[C@H]2C)n1
Outline: as §1

[16] = compound: COC(=O)N[C@@H](C)CNc1nccc(-c2cn(C(C)C)nc2-c2cc(Cl)cc(NS(C)(=O)=O)c2F)n1 [encorafenib]
Outline: as §1

[17] = compound: COC(=O)[C@H](CCSC)NC(=O)C1=C(C=C(C=C1)NC[C@H](CS)N)C2=CC=CC=C2
Outline: as §1

[18] = compound: COc1cc(Nc2ncc3c(n2)-c2ccc(Cl)cc2C(c2c(F)cccc2OC)=NC3)ccc1C(=O)O [alisertib]
Outline: as §1

[19] = compound: COc1cc2nc(-c3cc(F)ccc3O)nc(N[C@@H]3CNC[C@H]3C(C)(C)O)c2cc1OC
Outline: as §1

[20] = compound: COc1cc2ncnc(Nc3ccc(F)c(Cl)c3)c2cc1OCCCN1CCOCC1 [gefitinib]
Outline: as §1

UniProt P27348, sequence (P27348 whole entry, looked up): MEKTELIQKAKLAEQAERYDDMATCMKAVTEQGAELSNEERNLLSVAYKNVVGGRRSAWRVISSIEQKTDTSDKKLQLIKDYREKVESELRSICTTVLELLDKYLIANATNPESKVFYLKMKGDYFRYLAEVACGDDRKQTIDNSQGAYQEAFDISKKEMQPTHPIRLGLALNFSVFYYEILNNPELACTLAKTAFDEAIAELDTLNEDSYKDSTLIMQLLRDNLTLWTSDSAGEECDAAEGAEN
UniProt Q9BZI7, sequence (Q9BZI7 whole entry, looked up): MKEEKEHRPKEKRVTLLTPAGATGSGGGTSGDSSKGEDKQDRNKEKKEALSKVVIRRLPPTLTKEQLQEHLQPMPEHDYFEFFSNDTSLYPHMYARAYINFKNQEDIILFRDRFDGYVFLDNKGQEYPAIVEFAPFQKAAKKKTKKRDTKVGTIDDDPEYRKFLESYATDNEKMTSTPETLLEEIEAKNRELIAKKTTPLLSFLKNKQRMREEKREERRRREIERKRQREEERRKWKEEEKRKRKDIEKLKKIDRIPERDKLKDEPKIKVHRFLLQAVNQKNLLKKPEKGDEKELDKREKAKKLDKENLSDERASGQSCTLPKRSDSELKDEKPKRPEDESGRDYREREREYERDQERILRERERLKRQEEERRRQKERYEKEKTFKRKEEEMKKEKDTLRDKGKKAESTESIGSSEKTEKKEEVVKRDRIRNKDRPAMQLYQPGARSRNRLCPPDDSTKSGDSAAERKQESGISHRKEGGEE
UniProt P15498, sequence (P15498 whole entry, looked up): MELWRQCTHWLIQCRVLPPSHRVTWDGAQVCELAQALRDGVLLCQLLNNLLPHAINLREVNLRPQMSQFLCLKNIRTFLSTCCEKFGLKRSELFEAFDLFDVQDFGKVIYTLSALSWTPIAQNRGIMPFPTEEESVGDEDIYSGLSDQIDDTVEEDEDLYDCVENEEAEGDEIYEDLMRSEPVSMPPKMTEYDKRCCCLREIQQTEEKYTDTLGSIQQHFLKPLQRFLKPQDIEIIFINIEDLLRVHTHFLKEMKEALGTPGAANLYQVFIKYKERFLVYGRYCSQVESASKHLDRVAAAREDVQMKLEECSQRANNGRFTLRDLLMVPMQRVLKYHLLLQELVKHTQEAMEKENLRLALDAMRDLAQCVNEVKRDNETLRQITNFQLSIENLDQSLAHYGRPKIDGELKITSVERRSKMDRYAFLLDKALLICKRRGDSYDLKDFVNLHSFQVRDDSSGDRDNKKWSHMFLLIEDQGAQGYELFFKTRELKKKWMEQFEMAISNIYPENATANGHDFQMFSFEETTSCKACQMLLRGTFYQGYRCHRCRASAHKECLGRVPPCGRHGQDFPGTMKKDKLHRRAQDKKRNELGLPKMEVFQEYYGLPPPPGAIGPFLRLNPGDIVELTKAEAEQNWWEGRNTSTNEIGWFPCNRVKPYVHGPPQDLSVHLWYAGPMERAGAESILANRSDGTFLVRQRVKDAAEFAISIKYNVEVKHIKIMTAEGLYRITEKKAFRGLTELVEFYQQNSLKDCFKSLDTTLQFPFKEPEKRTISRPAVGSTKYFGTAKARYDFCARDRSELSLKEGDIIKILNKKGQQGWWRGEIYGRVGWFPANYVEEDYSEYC
UniProt O43149, sequence (O43149 whole entry, looked up): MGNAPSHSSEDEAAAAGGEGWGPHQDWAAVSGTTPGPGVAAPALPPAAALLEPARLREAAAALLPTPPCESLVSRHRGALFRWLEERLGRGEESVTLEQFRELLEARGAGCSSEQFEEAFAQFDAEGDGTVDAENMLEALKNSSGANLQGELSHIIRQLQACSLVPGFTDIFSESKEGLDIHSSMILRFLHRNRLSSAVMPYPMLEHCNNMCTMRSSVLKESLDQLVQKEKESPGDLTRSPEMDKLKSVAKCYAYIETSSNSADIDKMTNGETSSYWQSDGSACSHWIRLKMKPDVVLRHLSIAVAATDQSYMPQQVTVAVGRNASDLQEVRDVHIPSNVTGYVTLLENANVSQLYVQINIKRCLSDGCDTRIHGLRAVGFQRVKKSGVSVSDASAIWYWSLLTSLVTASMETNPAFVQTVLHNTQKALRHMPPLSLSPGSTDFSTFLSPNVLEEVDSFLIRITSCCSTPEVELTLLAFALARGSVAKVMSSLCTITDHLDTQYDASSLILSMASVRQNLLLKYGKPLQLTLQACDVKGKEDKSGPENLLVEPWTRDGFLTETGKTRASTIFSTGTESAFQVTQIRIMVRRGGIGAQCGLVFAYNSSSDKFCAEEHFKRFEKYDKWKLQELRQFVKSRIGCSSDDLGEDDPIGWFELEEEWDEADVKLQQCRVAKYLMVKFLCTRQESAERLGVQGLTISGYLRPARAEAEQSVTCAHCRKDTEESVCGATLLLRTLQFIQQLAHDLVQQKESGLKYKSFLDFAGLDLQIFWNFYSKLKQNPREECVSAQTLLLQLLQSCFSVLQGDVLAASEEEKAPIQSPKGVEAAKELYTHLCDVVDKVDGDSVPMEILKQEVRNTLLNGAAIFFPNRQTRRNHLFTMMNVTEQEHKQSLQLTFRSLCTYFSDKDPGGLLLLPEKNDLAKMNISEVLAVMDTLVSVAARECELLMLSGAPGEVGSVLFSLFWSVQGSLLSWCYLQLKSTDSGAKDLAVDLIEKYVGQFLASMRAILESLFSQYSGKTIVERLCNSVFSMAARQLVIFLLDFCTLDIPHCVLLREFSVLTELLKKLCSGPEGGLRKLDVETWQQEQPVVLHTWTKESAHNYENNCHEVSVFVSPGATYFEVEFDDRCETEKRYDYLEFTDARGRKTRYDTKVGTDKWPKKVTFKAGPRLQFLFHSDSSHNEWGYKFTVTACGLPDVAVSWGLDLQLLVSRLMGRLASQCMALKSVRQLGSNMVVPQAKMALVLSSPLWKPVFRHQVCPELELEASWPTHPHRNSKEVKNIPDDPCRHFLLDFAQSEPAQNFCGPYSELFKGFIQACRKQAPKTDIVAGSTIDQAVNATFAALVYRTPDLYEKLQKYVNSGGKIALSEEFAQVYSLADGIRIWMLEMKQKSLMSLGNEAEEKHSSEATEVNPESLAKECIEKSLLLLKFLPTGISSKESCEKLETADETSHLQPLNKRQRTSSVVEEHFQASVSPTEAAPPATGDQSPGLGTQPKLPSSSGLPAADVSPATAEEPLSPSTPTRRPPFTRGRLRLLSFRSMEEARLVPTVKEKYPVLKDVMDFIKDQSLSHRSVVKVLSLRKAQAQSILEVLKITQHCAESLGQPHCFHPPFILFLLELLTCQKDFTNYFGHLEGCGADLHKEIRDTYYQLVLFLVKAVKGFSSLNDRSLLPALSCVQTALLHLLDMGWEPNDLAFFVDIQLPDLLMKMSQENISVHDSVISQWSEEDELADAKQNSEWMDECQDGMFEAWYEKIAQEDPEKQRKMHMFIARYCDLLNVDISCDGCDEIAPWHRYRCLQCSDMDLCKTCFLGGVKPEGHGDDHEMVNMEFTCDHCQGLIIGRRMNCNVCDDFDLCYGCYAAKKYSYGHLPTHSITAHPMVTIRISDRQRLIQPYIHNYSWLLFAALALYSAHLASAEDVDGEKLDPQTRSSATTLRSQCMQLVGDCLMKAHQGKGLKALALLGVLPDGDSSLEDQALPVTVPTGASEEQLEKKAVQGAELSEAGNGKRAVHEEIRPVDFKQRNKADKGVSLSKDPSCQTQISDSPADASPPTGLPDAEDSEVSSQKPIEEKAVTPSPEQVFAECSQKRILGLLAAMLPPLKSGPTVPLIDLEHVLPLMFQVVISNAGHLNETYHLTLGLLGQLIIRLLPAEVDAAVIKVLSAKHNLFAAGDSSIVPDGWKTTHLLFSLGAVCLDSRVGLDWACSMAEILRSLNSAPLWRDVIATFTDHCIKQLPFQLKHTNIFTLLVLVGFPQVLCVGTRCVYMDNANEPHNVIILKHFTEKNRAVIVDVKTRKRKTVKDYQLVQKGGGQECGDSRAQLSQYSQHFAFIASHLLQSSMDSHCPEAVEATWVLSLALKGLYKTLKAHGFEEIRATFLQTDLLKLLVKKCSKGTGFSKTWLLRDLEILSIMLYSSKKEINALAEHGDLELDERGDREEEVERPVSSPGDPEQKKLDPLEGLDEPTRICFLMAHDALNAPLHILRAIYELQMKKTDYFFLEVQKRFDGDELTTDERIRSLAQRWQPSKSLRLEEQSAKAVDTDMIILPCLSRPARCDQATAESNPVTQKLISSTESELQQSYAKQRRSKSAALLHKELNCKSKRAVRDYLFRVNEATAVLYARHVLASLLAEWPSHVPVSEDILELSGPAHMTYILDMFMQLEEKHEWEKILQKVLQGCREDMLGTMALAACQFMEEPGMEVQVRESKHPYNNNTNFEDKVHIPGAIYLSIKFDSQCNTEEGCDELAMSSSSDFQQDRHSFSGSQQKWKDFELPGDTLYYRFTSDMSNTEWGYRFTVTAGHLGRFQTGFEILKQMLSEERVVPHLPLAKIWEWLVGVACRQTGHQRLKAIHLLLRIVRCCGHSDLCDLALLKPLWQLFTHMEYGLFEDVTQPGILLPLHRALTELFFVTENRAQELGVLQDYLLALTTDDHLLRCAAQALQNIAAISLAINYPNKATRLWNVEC
UniProt P50552, sequence (P50552 whole entry, looked up): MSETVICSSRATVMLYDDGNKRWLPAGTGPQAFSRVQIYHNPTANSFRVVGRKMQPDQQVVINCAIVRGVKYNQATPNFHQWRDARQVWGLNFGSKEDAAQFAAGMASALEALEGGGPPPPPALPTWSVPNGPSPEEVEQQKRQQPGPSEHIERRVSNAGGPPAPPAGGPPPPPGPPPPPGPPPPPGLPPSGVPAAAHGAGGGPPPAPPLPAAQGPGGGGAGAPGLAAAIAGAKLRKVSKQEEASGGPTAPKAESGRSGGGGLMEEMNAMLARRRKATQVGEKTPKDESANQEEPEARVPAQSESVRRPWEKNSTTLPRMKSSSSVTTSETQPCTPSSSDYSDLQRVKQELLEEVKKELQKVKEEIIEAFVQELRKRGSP
UniProt O00258, sequence (O00258 whole entry, looked up): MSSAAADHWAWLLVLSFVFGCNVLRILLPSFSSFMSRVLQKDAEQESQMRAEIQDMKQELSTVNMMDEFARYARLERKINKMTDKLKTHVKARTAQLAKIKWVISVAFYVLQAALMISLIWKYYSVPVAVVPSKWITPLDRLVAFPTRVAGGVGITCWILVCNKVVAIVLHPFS

Target	log2 fold change [1]	log2 fold change [2]	log2 fold change [3]	log2 fold change [4]	log2 fold change [5]	log2 fold change [6]	log2 fold change [7]	log2 fold change [8]	log2 fold change [9]	log2 fold change [10]	log2 fold change [11]	log2 fold change [12]	log2 fold change [13]	log2 fold change [14]	log2 fold change [15]	log2 fold change [16]	log2 fold change [17]	log2 fold change [18]	log2 fold change [19]	log2 fold change [20]
YES1 (UniProt P07947)	0.068	0.088	0.334	-0.086	-0.205	-0.106	-0.146	-0.007	0.331	-0.084	-0.065	0.171	-0.003	-0.228	-0.094	-0.009	-0.024	0.049	0.087	-0.13
ZZEF1 (UniProt O43149)	-0.013	0.012	0.051	-0.015	-0.028	-0.006	-0.116	0.029	0.036	0.01	0.005	-0.025	0.017	-0.022	0.017	0.022	0.065	-0.022	0.007	0.008
WRB (UniProt O00258)	0.086	0.077	0.098	-0.011	0.015	-0.148	-0.176	0.068	-0.147	0.013	-0.022	0.114	0.029	-0.003	0.044	-0.067	0.027	-0.028	0.022	0.061
UQCC2 (UniProt Q9BRT2)	-0.074	0.005	-0.039	-0.013	0.039	-0.039	0.287 (active)	-0.086	-0.04	-0.083	0.079	0.05	-0.027	0	0.006	0.021	-0.025	0.029	0.017	-0.059
YWHAQ (UniProt P27348)	-0.029	0.009	-0.023	0.025	0.023	-0.003	0.625 (active)	-0.092	-0.012	-0.047	0.16	-0.021	-0.006	0	0.023	-0.025	-0.045	-0.014	0.008	-0.06
VPS13C (UniProt Q709C8)	0.018	0.028	0.12	0.112	-0.017	-0.01	0	0.02	0.028	0.026	0.008	0.034	0.002	0.014	0.023	0.192	-0.131	0.111	0.157	0.131
XPO1 (UniProt O14980)	0.015	0.005	0.023	-0.055	-0.026	0.013	-0.05	0.019	0.033	0.022	0.005	-0.096	-0.011	0.016	-0.013	0.034	-0.101	0.013	0.023	-0.007
VASP (UniProt P50552)	-0.012	-0.011	-0.069	-0.022	-0.008	0.009	0.006	-0.009	0.007	-0.004	0.031	0.022	-0.017	0.013	-0.003	-0.033	-0.007	0.018	0.009	0.019
VPS35L (UniProt Q7Z3J2)	0.016	0.002	0.001	-0.072	-0.047	-0.004	-0.02	-0.005	0.004	0.046	0	-0.083	0.015	0.036	-0.013	0.014	0.006	-0.034	-0.023	-0.076
ZC3H11A (UniProt O75152)	0.104	0.084	0.055	0.03	-0.022	0	0.283	-0.182	-0.016	0.013	0.098	-0.077	0.076	-0.066	-0.023	0.045	0.078	0.019	0.09	0.034
ZNF609 (UniProt O15014)	0.165	0.033	0.027	0.011	0.005	0.022	-0.014	0.064	0.004	0.013	-0.028	-0.044	0.02	-0.026	0.074	0.002	0.013	-0.01	0.018	-0.002
ZNF451 (UniProt Q9Y4E5)	-0.013	0.02	0.019	0.066	-0.063	-0.022	-0.047	-0.048	0.039	0.002	-0.011	-0.121	0.027	0	-0.014	-0.03	0.07	0.008	-0.012	-0.009
VPS18 (UniProt Q9P253)	0.037	0.014	0	0	-0.083	0.046	-0.048	-0.04	-0.012	0.02	-0.016	-0.106	0.011	-0.057	-0.008	0.019	-0.125	0.005	-0.006	0.006
VAV1 (UniProt P15498)	0.032	-0.017	0.022	-0.041	-0.002	-0.041	-0.114	0.035	-0.011	-0.021	0.005	-0.117	-0.028	0.018	0.007	-0.026	0.025	-0.006	-0.044	0.024
VARS (UniProt P26640)	0.028	0.007	0.036	-0.077	-0.082	0.04	-0.014	-0.039	-0.001	0.03	-0.003	-0.086	0.002	0.025	-0.008	-0.008	0.16	-0.02	0.003	-0.006
UPF3B (UniProt Q9BZI7)	0.027	0.01	-0.006	0.026	0.004	-0.019	-0.231 (active)	0.031	0.005	-0.019	-0.105	-0.001	0.023	-0.015	0.011	0.011	0.049	0.021	-0.021	-0.038

— the supplement of paper PMC10849652
